Consider 29 compounds from ChEMBL document CHEMBL1157539, “Thousands of chemical starting points for antimalarial lead identification” (Nature, 2010).

The subject of this test is Plasmodium falciparum. Put plainly: GSK_TCMDC: Inhibition of Plasmodium falciparum Dd2 in whole red blood cells, using parasite LDH activity as an index of growth. Test compounds present at 2uM. It is filed as functional.
By Inhibition is commonly meant the relative decrease from the control value, in per cent. As to `C[C@@H](Oc1cc(-n2cnc3ccc(NC(=O)CCN4CCCCC4)cc32)sc1C(N)=O)c1ccccc1Cl`, the Inhibition is 60%.

Turning to `CS(=O)(=O)c1ccc(-c2cncc(Nc3cccc([N+](=O)[O-])c3)c2)cc1`, the Inhibition was determined as 70%.

As to `CC(C)(CNC(=O)C1CCN(CCOCc2ccccc2)CC1)c1nc(-c2ccc(Cl)c(O)c2)c(-c2ccncc2)[nH]1.Cl`, the Inhibition stood at 18%.

The compound `COc1cccc(-c2cc(C(F)(F)F)n3ncc(C(=O)Nc4cc(Cl)ccc4O)c3n2)c1` yielded an Inhibition of 99%.

On to `C=C1C[C@@H](n2cnc3c(NC(=O)c4ccccc4)ncnc32)[C@@H](F)[C@@H]1OC(c1ccccc1)(c1ccccc1)c1ccccc1`, for which the Inhibition is given as 97%.

`CN1CCN(CCNc2c3ccccc3nc3c2ccc2ccccc23)CC1.Cl` returned an Inhibition of 66%.

As for `COc1ccc(CN2CCCN(Cc3ccc(C(=O)Nc4ccc(Cl)cc4)cc3)CC2)cc1.O=C(O)C(F)(F)F`, the Inhibition is 3%.

`COc1ccc2nccc([C@@H](O)CN3CCC(NC(=O)c4cc5c(Cl)cc(Cl)cc5[nH]4)CC3)c2c1` yielded an Inhibition of 98%.

In the case of `CN1CCC(NCc2cccc(-c3ccc(S(=O)(=O)NCCN4CCCC4)c(F)c3)c2)CC1.O=C(O)C(F)(F)F`, the Inhibition is given as 0%.

Turning to `CN1CCCN(Cc2cccc(-c3ccc(NC(=O)c4cccc(C#N)c4)cc3)c2)CC1.O=C(O)C(F)(F)F`, the Inhibition stood at 96%.

Take `Cc1ncccc1C(=O)Nc1ccc(-c2cccc(-c3nc4cccc(C)c4[nH]3)c2)cc1`: the Inhibition amounted to 31%.

`O=C(Nc1cccc(-c2ccc(-c3nc4cc(C(F)(F)F)ccc4[nH]3)cc2)c1)c1ccoc1` returned an Inhibition of 42%.

`Cc1cc2c(cc1C(F)(F)F)N(C(=O)Nc1ccc(C(=O)NC3CCN(Cc4ccccc4)C3)cc1)CC2` (centres undefined) showed an Inhibition of 48%.

Compound `CCN(CC)CCNc1nc(C=Cc2ccc(Cl)cc2)nc2cc3ccccc3cc12` returned an Inhibition of 99%.

Compound `Cc1cccn2c(=O)c3cc(C(=O)NCCN4CCOCC4)c(=N)n(CCc4ccccc4)c3nc12` displayed an Inhibition of 85%.

Turning to `Nc1nc(N)c2cc(S(=O)(=O)c3ccc4ccccc4c3)ccc2n1`, the Inhibition was 51%.

Compound `N#Cc1cccc(CN2CCCN(c3ccc(NC(=O)c4cccs4)cc3)CC2)c1.O=C(O)C(F)(F)F` had an Inhibition of 95%.

The compound `O=S(=O)(Nc1ccc(CCN2CCC(N3CCCCC3)CC2)cc1)c1ccc(Cl)cc1` came in with an Inhibition of 18%.

In turn, `CCOc1ccccc1N1CCN(CCCNC(=O)/C(=C/C=C/c2cc3cc(Cl)c(Cl)cc3[nH]2)OC)CC1` registered an Inhibition of 93%.

For `O=C(Nc1ccc(CCNC2=NCCN2)cc1)Nc1ccc(CCNC2=NCCN2)cc1`, the Inhibition is on record as 66%.

`Clc1ccc(CNCC2CCN(CC3CCCCC3)CC2)cc1Cl` registered an Inhibition of 6%.

`CCCN(CCC)CCOc1ccc(C(O)(C#CC(O)(c2ccc(OCCN(CCC)CCC)cc2)c2cccc(Cl)c2)c2cccc(Cl)c2)cc1` (centres undefined) showed an Inhibition of 98%.

As for `N=C(N)NN=CC(=O)Nc1ccc(C(F)(F)F)cc1.O=S(=O)(O)O`, the Inhibition was 9%.

Consider `COc1ccc(N2CCc3c(-c4cccc5cnccc45)cc(C)nc32)c(C)c1`, for which the Inhibition came out at 0%.

As for `Nc1ccc(-c2nc3cc(Oc4ccc5[nH]c(-c6ccc(N)cc6)nc5c4)ccc3[nH]2)cc1`, the Inhibition is 99%.

As to `O=C(O)C(F)(F)F.O=S(=O)(NCCN1CCCC1)c1ccc(-c2cccc(CNC3Cc4ccccc4C3)c2)s1`, the Inhibition came out at 69%.

Regarding `c1ccc(COc2ccc(COc3ccc(Cn4ccnc4)cc3)cc2)cc1`, the Inhibition stood at 45%.

For `CCOC(=O)c1ccc(-c2cnoc2-c2cc(CC)c(OC)cc2O)o1`, the Inhibition amounted to 97%.

`Cc1cccc2nc(-c3ccc(-c4cccc(NC(=O)NCc5ccc(F)cc5)c4)cc3)[nH]c12`: the Inhibition came to 100%.
